gsp antag: qHTS for Antagonists of gsp, the Etiologic Mutation Responsible for Fibrous Dysplasia/McCune-Albright Syndrome: qHTS. gsp-mutant cells, cAMP HTRF, 30 min. Potency, µM (titrated, usually from 76.9 µM), for the others: top-dose activity change, negative = inhibition, most hits filed as inhibitors. 0.4% of 340,000 active; calls by dose curve; cell line not stated here;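 also: intracellular cAMP measured with PDE inhibitor Ro 20-1724 present during compound exposure; potency is read from the fitted curve at half-maximal effect; % is scaled to controls: 0 for no effect and ±100 for the full control effect; nearly all actives have a fitted effect of over 65% in size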
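Cells in G418 medium, seeded 16-24 h, 37C; buffer exchange to DPBS + 1 mM CaCl2, 0.5 mM MgCl2, 0.05% BSA; cpds in DMSO + […] (300 uM stock), 30 min 37C; HTRF cAMP detection.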
RXFP1 agonist: qHTS Assay for Agonists of the Relaxin Receptor RXFP1; 0.3% of 370,000 active; Relaxin receptor 1 (Homo sapiens), Q9HBX9; HEK293T-RXFP1 cAMP TR-FRET, 30 min; response scale: percent of porcine relaxin response, buffer zero; Potency, µM (doses to about 57.5 µM), inactives show top-dose activation, hits mostly activators; AID 2676, 2010; active = well fitted activation curve with a large enough effect; inconclusive = small, poorly fitted or top-dose-only effect; also: potency is read from the fitted curve at half-maximal effect; % is scaled to controls: 0 for no effect and ±100 for the full control effect; nearly all actives have a fitted effect of over 60% in size
Target sequence (Q9HBX9 whole entry, looked up): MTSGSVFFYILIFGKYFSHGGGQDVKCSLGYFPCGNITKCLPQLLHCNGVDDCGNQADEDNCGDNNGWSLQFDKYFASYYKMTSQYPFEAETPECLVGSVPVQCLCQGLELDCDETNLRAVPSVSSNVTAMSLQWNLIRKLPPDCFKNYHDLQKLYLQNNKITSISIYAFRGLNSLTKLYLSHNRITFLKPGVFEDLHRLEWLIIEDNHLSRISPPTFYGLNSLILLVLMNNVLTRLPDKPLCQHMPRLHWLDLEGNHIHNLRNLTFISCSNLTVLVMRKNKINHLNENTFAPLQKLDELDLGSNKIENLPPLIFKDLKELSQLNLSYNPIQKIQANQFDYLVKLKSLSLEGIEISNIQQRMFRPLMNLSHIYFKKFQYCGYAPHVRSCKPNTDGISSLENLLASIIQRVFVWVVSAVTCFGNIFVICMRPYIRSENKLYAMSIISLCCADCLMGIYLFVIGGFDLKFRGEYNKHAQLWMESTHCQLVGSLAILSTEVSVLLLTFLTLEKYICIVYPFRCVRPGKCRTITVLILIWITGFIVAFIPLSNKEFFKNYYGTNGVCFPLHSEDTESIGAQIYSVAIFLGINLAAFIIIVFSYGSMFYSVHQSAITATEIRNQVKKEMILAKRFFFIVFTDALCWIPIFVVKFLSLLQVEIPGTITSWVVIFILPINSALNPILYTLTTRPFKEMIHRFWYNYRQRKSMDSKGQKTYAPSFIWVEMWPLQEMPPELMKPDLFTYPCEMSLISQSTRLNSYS
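Agonist response is measured as cAMP accumulation in an RXFP1-transfected HEK293T line under PDE4 inhibition. Values are scaled between buffer-only and 29 nM porcine relaxin, and EC50s come from standard Hill equation fits.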
pAkt inh: HTS Assay for Inhibitors of Akt Phophorylation: Primary Screen; Neuro2A IGF-stimulated pAkt S473 HTRF, 20 min; stronger effect = lower value; activity change, % for hits at 50 µM; 0.32% of 360,000 active; in the data active = activity change below about -80%; inconclusive = mostly about -51% to -80%; also: % is scaled to controls: 0 for no effect and ±100 for the full control effect
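Neuro2A cells in DMEM with 0.5% FBS, overnight at 37 deg C, given compound at single 50 µM final, then IGF (6 nM final) for 20 min at 37 deg C. Lysed; phospho-Akt Ser473 by HTRF after 24 h, 665/615 ratio.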
gsp ag: qHTS for Agonist of gsp, the Etiologic Mutation Responsible for Fibrous Dysplasia/McCune-Albright Syndrome: qHTS | Potency, µM (series often up to 76.9 µM), for the others: at the top dose activation (cAMP increase), hits mostly activators | gsp mutant cells, cAMP HTRF, 30 min | 0.13% of 340,000 active | AID 624287, 2012; active = well fitted activation curve with a large enough effect; inconclusive = small, poorly fitted or top-dose-only effect, or another doubt; inactive = no such curve, though single readings can be large or run the other way; cell line not stated here;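 also: phosphodiesterase inhibitor Ro 20-1724 added with compounds to block cAMP breakdown; potency is read from the fitted curve at half-maximal effect; nearly all actives have a fitted effect of over 60% in size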
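Cells stably selected in G418 were plated at 2000/well, grown 16-24 hr, then given compounds in DMSO with the PDE inhibitor […] (300 uM solution added) for 30 min at 37C; cAMP was read by HTRF.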
RXFP1 antag: qHTS Assay for Antagonists of the Relaxin Receptor RXFP1; HEK293-RXFP1, relaxin-stimulated cAMP HTRF, 30 min; stronger effect = lower value; AID 1259400, 2018; activity change, negative = inhibition, % at 57.5 µM; Relaxin receptor 1 (Homo sapiens), Q9HBX9; 0.59% of 350,000 active;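 active = activity change of -60% or lower, but not beyond a set lower limit; inconclusive = change between -60% and -40%, or beyond the set limit; inactive = change above -40%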; also: % is scaled to controls: 0 for no effect and ±100 for the full control effect
Numbers without * were called inactive; i = inactive; u = inconclusive; x = no result shown; ! = not confirmed by another sample; [ ] = dose if it differs, or a comment. Only some compounds are listed: those with a hit (about 1.2% of all), similar ones and a draw of the others.

SMILES	gsp antag	RXFP1 agonist	pAkt inh	gsp ag	RXFP1 antag
COc1ccc(N2CC(NS(=O)(=O)c3cccs3)CC2=O)cc1OC (centres undefined)	5%	-1%	i	19%[15.4 µM]	-82*
Cc1ccc(C)c(Cn2c(=O)cc(C)c3c(C)nn(C)c32)c1	x	2%	x	x	-26
CCCCN(C)CCn1c(=S)[nH]c2cc(OCC)c(OCC)cc2c1=O	-7%	-1%	i	-68%	5
COC(=O)c1ccc(-c2ccc(C(c3c(C)[nH][nH]c3=O)c3c(C)[nH][nH]c3=O)o2)cc1	-5%	-1%	i	-48%	-87*
COc1cc2nc(Cl)nc(N)c2cc1OC	x	x	x	x	4
CCn1c(=O)c2cc(C(=O)N3CCN(c4cccc(OC)c4)CC3)sc2c2ccccc21	x	0%	x	x	0
CCc1nonc1NC(=O)c1oc2ccc(Br)cc2c1C	10%	25µM*!	i	-22%	-14
COc1ccc(NS(=O)(=O)c2ccc3c(c2)Cc2ccccc2-3)cn1	28µM*	1%	i	-8%	1
CCc1ccc2oc(-c3ccc(OC)cc3)cc(=Nc3c(C)n(C)n(-c4ccccc4)c3=O)c2c1	28µM*	2%	i	-1%	-23
Cc1ccccc1C(=O)Nc1ccc(C(=O)N2CCCC(O)c3cc(Cl)ccc32)c(C)c1 (centres undefined)	x	x	x	x	-19
CCn1c(N)c(C(=O)N2CCOCC2)sc1=S	7%	4%	-114%*	u	-24
Clc1ccc(NCc2nc3ccccc3n2CCOc2ccccc2)cc1	x	-1%	x	x	-61*
CC(=O)N1c2ccccc2C(=O)C1N1CCN(c2cc(Cl)ccc2C)CC1 (centres undefined)	x	-1%	x	x	-24
COc1ccc(NC(=O)CN(C)CC(=O)N2CCCCCC2)cc1	8%	0%	i	6%[15.4 µM]	-90*
Cn1c2cc(B(O)O)sc2c2cnn(Cc3c(F)cccc3Cl)c(=O)c21	x	2%	x	x	x
CC(=O)Nc1ccc(NC(=O)C(C)OC(=O)CCCN=C2NS(=O)(=O)c3ccccc32)cc1 (centres undefined)	6%	-1%	i	-50%	0
Nc1nc2ccccc2n1Cc1ccc(F)cc1	x	x	x	x	-7
CCCCCCn1c(=O)c2c(ncn2C)n(C)c1=O	x	x	x	x	-12
Cc1ccc(S(=O)(=O)NCCc2cn3ccsc3n2)cc1	x	2%	x	x	11
CCOC(=O)c1c(NC(=O)CSc2nc3ccc(OC)cc3[nH]2)sc2c1CC(C)(C)NC2(C)C	-6%	0%	i	3%[15.4 µM]	-62*
COc1ccc(CCC(=O)NC2CC(=O)N(c3ccc(F)cc3)C2)cc1 (centres undefined)	x	1%	x	x	5
COC(=O)Cc1c(C)c2c(O)cc(C)cc2oc1=O	32%	16µM*	x	u	33
Cc1ccc(C(C)C)c(OCC(=O)Nc2ccc3c(c2)nc(CCN2CCCCC2)n3C)c1	4%	5%	i	u	-61*
Cc1ccc(-c2noc(CCC(=O)NCCCN3CCN(c4ccc(F)cc4)CC3)n2)cc1	-2%	2%	i	5%	-15
CSc1ccc(CNC(=O)CCc2c(C)nn(-c3ccc(N4CCCC4)nn3)c2C)cc1	x	0%	x	x	12
SMILES	gsp antag	RXFP1 agonist	pAkt inh	gsp ag	RXFP1 antag
O=C(O)C(=O)Nc1cccc(-c2nn[nH]n2)c1	x	x	x	x	2
Cn1c(=O)c2sccc2n2c(CCCC(=O)NCc3cccnc3)nnc12	20%	13µM*	i	u	26
CCCN(C(=O)Cn1c(=O)oc2cc(Cl)ccc21)c1ccc(C(C)C)cc1	x	1%	x	x	-34
CC1Cc2cc(/C(O)=C3/C(=O)C(=O)N(CCN4CCOCC4)C3c3cccc(Cl)c3)ccc2O1 (centres undefined)	-1%	22%	i	u	19
Cn1c(/C=C/c2ccccc2)nc2ccccc21	-10%	6%	i	24%	-4
C=CCn1c(C)c(C(C)=O)c(N2CCN(c3ccccc3)CC2)nc1=S	2%	0%	-105%*	-106%	-5
Cc1ccc2[nH]c(C)cc(=S)c2c1	x	20µM*	i	26%[15.4 µM]	16
C=CCn1c(SCC(=O)NC2CCS(=O)(=O)C2)nnc1-c1ccc(Cl)cc1 (centres undefined)	11%	2%	i	-2%[15.4 µM]	2
CCS(=O)(=O)N1CCCC(C(=O)NC2CCCCC2C)C1 (centres undefined)	-3%	1%	-110%*	22%	4
CCCSS/C(CCO)=C(\C)N(C=O)Cc1cnc(C)nc1N	x	x	x	x	9
Cc1cc(C)n(-c2ccc(C(=O)Nc3ccc(C)c(S(=O)(=O)N4CCOCC4)c3)cc2)n1	35µM*	-2%	i	-1%[15.4 µM]	-23
COc1ccc(NC(=O)c2csnn2)cc1Cl	x	-1%	x	x	2
O=C(CCC1CCN(Cc2ccccc2)CC1)c1ccc2c(c1)NCCCC2	x	x	x	x	-35
CC(Cc1ccccc1)Nc1ncnc2c1ncn2C1OC(CO)C(O)C1O (centres undefined)	-1%	x	i	x	x
O[C@@H](COc1cccc2ncccc12)CN1CCN(C2c3ccccc3[C@@H]3[C@H](c4ccccc42)C3(F)F)CC1 (some centres undefined)	x	x	x	x	-33
O=C(Nc1ccc(Cc2ccncc2)cc1)c1ccc(S(=O)(=O)N2CCCC2)cc1	50µM*	1%	i	8%	-61*
CCOc1cc2[nH]c(=S)n(CCOC)c(=O)c2cc1OCC	9%	-1%	i	4.5µM*	u
CC(=O)c1ccc(NS(=O)(=O)c2ccc(-n3cccn3)cc2)cc1	x	-2%	x	x	x
CC(C)(C)c1ccc(C(=O)Nc2ccc(F)cc2)s1	2%	32µM*	i	17%	u
Cc1cc(COc2ccccc2OCCN2CCN(C)CC2)no1	-1%	0%	-104%*	-30%	-9
CCCCNc1ccc(C(=O)OCCN(CC)CC)cc1	x	x	x	x	-6
CCCNC(=O)c1nnsc1S(=O)c1ccc(Cl)cc1 (centres undefined)	u	1%	i	14%[15.4 µM]	-71*
Cc1ccc(C(=O)Cn2nnc(-c3cccs3)n2)cc1	50µM*	6%	i	u	4
N#CC1(c2ccccc2)CCC(=O)N1c1ccccc1 (centres undefined)	8%	1%	i	16%	4
CCOc1cc(/C=C2\CCC/C(=C\c3cc(Cl)c(O)c(OCC)c3)C2=O)cc(Cl)c1O	-25%	0%	i	5%	-69*
